In PubChem BioAssay (NCI) one finds growth data, which are given here for 40 compounds.

Compounds without any hit were thinned out: in the full panel of roughly 83,000, 20% have a hit.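 A percent growth of 40 corresponds to 60% growth inhibition; 0 means no net growth; -100 means all cells died. Active threshold: below 10.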 Values without a mark were called inactive. Active and inactive are the calls of the source.

This test has as its system HL-60(TB) leukemia. Kind of test: NCI-60 one-dose screen, 48 h (100 = growth as untreated, 0 = no growth, -100 = all killed). Particulars: 10 µM unless noted.
On to `CSC1=CC(=O)c2ccccc2C1=O`, for which the growth is -49.5% (active).

With `COc1ccc(COC(=O)CC(C)C)cc1`, the growth is 99.7%.

Consider `COc1nc2ccccc2cc1-c1nc2c(cnn2-c2ccccc2)c(=O)[nH]1`, for which the growth is 11.2%.

With `O=C(N/N=C/c1ccc(Cl)cc1)c1cc(-c2cc3ccccc3o2)nn1-c1ccccc1`, the growth was 117%.

Turning to `CC/C=C\C/C=C\C[C@H]1C/C=C2/C(=O)C=C[C@@H]2C/C=C\CCC(=O)O1`, the growth was 1.1% (active).

With `CN1CCN(CC(=O)Nc2cccc(-n3cc(-c4ccncc4)c(-c4ccc(Cl)c(O)c4)n3)c2)CC1`, the growth was 5.27% (active).

Consider `Cc1cc(C)c(S(=O)(=O)N2CCN(c3cc4c(cc3F)c(=O)c(C(=O)O)cn4C3CC3)CC2)c(C)c1`, for which the growth was 8.72% (active).

In the case of `COC(=O)Cc1cc(COC(C)=O)ccc1C`, the growth was 84.8%.

Regarding `Nc1nc(N)c2c(n1)NC(c1cccc(Nc3ccnc4cc(C(F)(F)F)ccc34)c1)CC(c1ccc(F)cc1)=N2` (stereo not given), the growth is 17.8%.

Regarding `CCCOC(=O)C1(O)CCCC1`, the growth was 107%.

Consider `C=C(C)[C@@H]1CC[C@]2(CNCCO)CC[C@]3(C)[C@H](CC[C@@H]4[C@@]5(C)CCC(N)[C@@](C)(CO)[C@@H]5CC[C@]43C)[C@@H]12` (stereo not given in full), for which the growth was -63.7% (active).

Take `CC/C=C\C/C=C\C[C@H]1C/C=C2/C(=O)C=C[C@H]2C/C=C\CCC(=O)O1`: the growth was -5.31% (active).

For `c1ccc2cc(C[n+]3ccn(CCCCCCCn4cc[n+](Cc5ccc6ccccc6c5)c4)c3)ccc2c1`, the growth was 32.9%.

`CCOC(=O)C1=NN(c2ccc(Cl)cc2)C2C3N(c4ccc(Cl)cc4)N=C(C(=O)OCC)N3c3ccccc3N12` (stereo not given): the growth is -67.8% (active).

As for `NNc1ccc(S(N)(=O)=O)cc1`, the growth was 75.9%.

For the compound `O=C(CC(=O)C(F)(F)C(F)(F)C(F)(F)F)c1cc2ccccc2o1`, the growth was 99.3%.

As to `CCOc1ccccc1-c1cc(-c2cccs2)c(C#N)c(=O)[nH]1`, the growth is 78.9%.

On to `COc1cc2c(cc1OC)C(C)N(S(N)(=O)=O)CC2` (stereo not given), for which the growth is 72.2%.

As to `Cc1cc2nc3c4cc([N+](=O)[O-])ccc4n(CCN(C)C)c3nc2cc1C`, the growth is -4.06% (active).

Regarding `COc1ccc(Nc2cc(C)nc(NCCCNc3ccnc4cc(Cl)ccc34)n2)cc1`, the growth was -75.7% (active).

On to `Cn1cc(-c2nc(-c3c[nH]c4ccncc34)cs2)c2cc(F)ccc21`, for which the growth was -55.3% (active).

For `N#C/C(=C\c1ccc(Br)cc1)n1nnc2c(F)cccc21`, the growth was 0.171% (active).

Take `N#C/C(C(=O)c1ccccc1)=C1/C(=O)Nc2ccc(Br)cc21`: the growth is 146%.

As to `O=C(CCCl)OCCOc1ccccc1`, the growth is 101%.

With `C=CC(=O)Nc1cccc(Nc2nc(Nc3ccc(OCCOC(F)F)cc3)ncc2F)c1`, the growth is 19.8%.

For the compound `COc1ccc(SC2c3ccc(C)cc3Oc3nc(N)c(C#N)c(N)c32)cc1` (stereo not given), the growth is -53.4% (active).

For the compound `Clc1cc(Cl)c(Cl)c(-c2nc(-c3cccnc3)cs2)c1`, the growth was -3.35% (active).

Regarding `C=CCN1C(=O)c2cccc3c(-c4ccc5c(c4)ncn5C4CCCCC4)ccc(c23)C1=O`, the growth is 25.5%.

Regarding `COc1cc(OC)c(C(=O)/C=C/c2cc3c(cc2OCc2ccccc2)OC(C)(C)CC3)cc1CC=C(C)C`, the growth is -28.5% (active).

For `Nc1ncc(-c2ccc3ncnc(Nc4cncc(Cl)c4)c3c2)cn1`, the growth is 92.5%.

As for `Cc1c(Cl)cc(Cl)c(N)c1Cl`, the growth is 102%.

Regarding `Fc1ccc(Oc2ccc(Nc3ncnc4onc(-c5ccccc5)c34)cc2)cc1`, the growth was 86.9%.

`COc1cc(/C=C/C(=O)/C=C/c2ccc(-n3ccnc3)cc2)ccc1O`: the growth is 36.2%.

As to `CC(C)CC(NC(=O)OCC1c2ccccc2-c2ccccc21)C(=O)O` (stereo not given), the growth was 105%.

As for `Nc1cccc(C(=O)Nc2ccc3c(O)c(N=Nc4ccc(N=Nc5ccc(S(=O)(=O)O)cc5)cc4)c(S(=O)(=O)O)cc3c2)c1`, the growth was 88.7%.

As to `COc1ccc(/C=C\C(=O)/C=C/c2ccc(OC)cc2)cc1`, the growth is 50.2%.

As for `COc1cc2ncnc(Nc3ccc(C(=O)/C=C/c4ccc(C(F)(F)F)cc4F)cc3)c2cc1OC`, the growth is 85.9%.

As to `CCOCCC(=O)O`, the growth is 106%.

Take `COc1ccc(CCN2CCCN3C2=Nc2ccccc2S3(=O)=O)cc1`: the growth was 3.21% (active).

For `CC(=O)N1N=C(c2cccc(Nc3ccncc3)c2)CC1c1ccc2c(c1)OCO2` (stereo not given), the growth is 90.3%.
